Potency data for 38 molecules are collected here from PubChem BioAssay AID1508622 (National Center for Advancing Translational Sciences (NCATS), 2021).

Calls of active or inactive are those of the source. A call without a number means that no potency is given here. The call rests on the fitted dose curve; in most records, active means well fitted activation curve with a large enough effect; inconclusive means small, poorly fitted or top-dose-only effect; inactive means no such curve, though single readings can be large or run the other way.
Potency means the concentration at half of the fitted maximal effect.

A short description of this assay: Confirmatory qHTS for Identification of Small Molecule Activators of Huntingtin-Antisense Promoter Activity. Particulars: HEK293 HTT-AS promoter firefly luciferase reporter, 24 h; series mostly up to 57.5 µM. Summed up: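 Activity normalized between vehicle control (0%) and zero RLU (-100%) from firefly luminescence (Dual-Glo). Compounds, up to 57.5 uM final, incubated 24 h at 37C on HEK293 reporter cells plated 24 h earlier.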
(In general: qHTS replaces the single test concentration by a dilution series.)
Turning to `COc1ccc(N2CCN(C(CNC(=O)C(=O)NCCc3ccccc3)c3cccnc3)CC2)cc1` (stereo not drawn), the Potency entry is “inactive”.

Turning to `Cc1ccc(C)c(N2CCN(C(=O)c3nn(C)c4c3CS(=O)(=O)c3ccccc3-4)CC2)c1`, the Potency result is “inactive”.

Turning to `COc1ccc(NC(=O)CN2CCCN(S(=O)(=O)c3ccc(Br)cc3)CC2)c(OC)c1`, the Potency entry was “inactive”.

On to `Cc1ccc(CNC(=O)c2ccc(CSc3nc4ccncc4n3Cc3ccc(C)cc3)cc2)cc1`, for which the Potency entry is “inactive”.

`O=C(NCc1ccc(Cl)cc1)C1CCN(S(=O)(=O)c2ccc3c(c2)CCCN3C(=O)C2CCC2)CC1`: the Potency result is “inactive”.

On to `CCc1ccc(CNC(=O)c2cc3cc(S(=O)(=O)N4CCCCC4)ccc3n2C)cc1`, for which the Potency result is “inactive”.

Consider `CC(C)c1ccc(CNC(=O)c2ccc(N3CCCC3)c(NC(=O)NCc3ccccc3)c2)cc1`, for which the Potency result is “inactive”.

Consider `COc1ccc(C2c3c(-c4c(C)cc(C)cc4O)n[nH]c3C(=O)N2Cc2ccco2)cc1` (stereo not drawn), for which the Potency entry is “inactive”.

As for `O=C(COCc1cc(-c2cccs2)on1)N1CCN(c2cccc(Cl)c2)CC1`, the Potency entry was “inactive”.

For the molecule `Cc1ccc(SCc2nc(-c3ccc(C(=O)NCC(C)c4ccccc4)cc3)oc2C)cc1` (stereo not drawn), the Potency result is “inactive”.

Consider `O=C(Cn1cc(S(=O)(=O)Cc2ccccc2Cl)c2ccccc21)Nc1cccc(C(F)(F)F)c1`, for which the Potency entry was “inactive”.

As for `COc1ccc(-c2noc(CSc3nnc(-c4ccccc4)n3-c3ccc(F)cc3)n2)c(OC)c1`, the Potency entry was “inactive”.

Take `COc1cc(Cn2c(=O)oc3ccc(C)cc32)ccc1OCCC(C)C`: the Potency entry was “inactive”.

With `Cc1ccccc1OCC(=O)NCC(c1ccc(Cl)cc1)N1CCOCC1` (stereo not drawn), the Potency entry was “inactive”.

As to `CCOc1ccc(CCNc2ncnc3onc(C)c23)cc1OCC`, the Potency entry is “inactive”.

With `Cc1cc(C)cc(OCCn2c(C3CC(=O)N(c4ccccc4Cl)C3)nc3ccccc32)c1` (stereo not drawn), the Potency entry was “inactive”.

For `Fc1ccc(N2CCN(c3ncnc4c3nc3n4CCCCC3)CC2)cc1`, the Potency entry was “inactive”.

In the case of `Cc1cccc(CNC(=O)C2CCN(S(=O)(=O)c3ccc4c(c3)CCCN4C(=O)C3CCC3)CC2)c1`, the Potency entry is “inactive”.

`COc1ccc(NC(=O)c2cc(S(=O)(=O)NCCC3=CCCCC3)ccc2F)cc1`: the Potency entry is “inactive”.

Regarding `COc1ccccc1C1C=C(c2ccc(F)cc2)Nc2nc(-c3ccc(Cl)cc3)nn21` (stereo not drawn), the Potency entry was “inactive”.

Consider `Cc1ccc(NCc2cccn2-c2nnc(N3CCC(C(=O)NCc4ccc(OC(C)C)cc4)CC3)s2)cc1`, for which the Potency entry was “inactive”.

As to `Cc1cccc(-c2nc(CSCC(=O)N3CCN(c4ccccc4)CC3)c(C)o2)c1`, the Potency result was “inactive”.

As for `CC(C)c1ccc(NC(=O)c2cnc3sc(N4CCCC4)nn3c2=O)cc1`, the Potency entry was “inactive”.

With `Cc1ccc(Nc2cc(C(=O)NC3CCCC3)c3ccccc3n2)cc1C`, the Potency result was “inactive”.

Turning to `COc1cc(CN(C(=O)COc2ccc(C)cc2)c2ccccn2)cc(OC)c1OC`, the Potency result is “inactive”.

`Cn1c(Oc2ccc(F)cc2)nc2c1c(=O)n(Cc1ccccc1Cl)c(=O)n2C`: the Potency entry was “inactive”.

`COc1cc2c(cc1OC)C(COc1ccc(C(C)C)cc1)N(C(=O)COc1ccccc1)CC2` (stereo not drawn): the Potency result is “inactive”.

In the case of `CCOc1cccc(NC(=O)c2ccc(F)c(S(=O)(=O)N(CC)c3cccc(C)c3)c2)c1`, the Potency result was “inactive”.

For the molecule `CN(C)c1ccc(Nc2nc(N)n(C(=O)c3c(F)cccc3F)n2)cc1`, the Potency is 30.1 µM (active).

Consider `COc1ccc(NC(=O)c2ccc(-c3nc(CSc4ccccc4)c(C)o3)cc2)c(OC)c1`, for which the Potency entry was “inactive”.

`Cc1cccc(NC(=O)c2c(NC(=O)C(F)(F)F)sc3c2CCCCC3)c1`: the Potency entry is “inactive”.

Regarding `COc1cc(NS(=O)(=O)c2ccc3c(c2)CCCN3C(C)=O)cc(OC)c1OC`, the Potency result was “inactive”.

For `Cc1ccc(C(=O)Nc2ccc(S(=O)(=O)N(Cc3ccccc3)c3ccccc3)cc2)cc1`, the Potency entry is “inactive”.

Regarding `Cc1cc(C)c(Cn2c3ccccc3c3cnn(CC(=O)N4CCCCC4)c(=O)c32)c(C)c1`, the Potency result was “inactive”.

Consider `CC(=O)c1ccc(N2CCN(c3ncnc4onc(C)c34)CC2)cc1`, for which the Potency result is “inactive”.

Consider `Cc1ccc(NC(=O)C2CCCN2S(=O)(=O)c2ccc3c(c2)CCCC(=O)N3)cc1C` (stereo not drawn), for which the Potency result was “inactive”.

`COc1ccc(S(=O)(=O)N2CCC(c3nnnn3-c3ccccc3)CC2)cc1OC`: the Potency entry was “inactive”.

As to `CCc1ccc2c(c1)-c1ccccc1S(=O)(=O)N2CC(=O)N1CCC(C)CC1`, the Potency is 12 µM (active).
